Results as given in PubChem BioAssay (Tox21).
Results filed as inconclusive are left out. Activity calls are given as the source filed them. Unless noted, calls come from the whole dose curve; as a rule, active = well fitted curve in the direction sought with a large enough effect in the repeat runs; inconclusive = weak or mixed curves; inactive = no such curve, though single readings can be large; an effect the other way counts as inactive or inconclusive.

Assays:
[1] = molecular target: Thyrotropin receptor (Homo sapiens) (UniProt P16473); assay: qHTS assay to identify small molecule agonists of the thyroid stimulating hormone receptor (TSHR) signaling pathway (AID 1224843; calls by dose curve; note: nearly all actives have a fitted effect of over 45% in size)
Sequence of Thyrotropin receptor (Homo sapiens) (P16473 whole entry, looked up): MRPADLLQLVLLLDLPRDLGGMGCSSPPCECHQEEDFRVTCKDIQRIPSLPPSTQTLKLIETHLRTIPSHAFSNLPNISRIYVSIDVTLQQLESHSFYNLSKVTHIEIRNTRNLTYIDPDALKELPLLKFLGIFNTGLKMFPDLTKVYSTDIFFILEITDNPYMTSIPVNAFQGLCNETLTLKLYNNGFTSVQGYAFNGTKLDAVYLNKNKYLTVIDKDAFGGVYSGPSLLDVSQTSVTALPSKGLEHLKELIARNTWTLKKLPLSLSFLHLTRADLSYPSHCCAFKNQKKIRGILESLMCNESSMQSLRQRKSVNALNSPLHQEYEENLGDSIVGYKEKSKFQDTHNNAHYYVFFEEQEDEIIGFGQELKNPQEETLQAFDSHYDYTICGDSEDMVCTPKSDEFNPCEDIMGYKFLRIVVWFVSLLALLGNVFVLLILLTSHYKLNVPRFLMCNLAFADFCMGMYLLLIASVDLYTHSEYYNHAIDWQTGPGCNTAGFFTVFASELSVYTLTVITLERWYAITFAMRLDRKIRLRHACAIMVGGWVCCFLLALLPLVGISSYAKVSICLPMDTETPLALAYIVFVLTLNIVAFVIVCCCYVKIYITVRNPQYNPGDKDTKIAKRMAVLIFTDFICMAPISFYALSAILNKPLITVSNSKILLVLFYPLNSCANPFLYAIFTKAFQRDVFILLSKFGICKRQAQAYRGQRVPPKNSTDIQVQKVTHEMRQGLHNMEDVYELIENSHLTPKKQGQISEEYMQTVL
In short: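 Agonist-mode screen: TSHR HEK293 cells received test chemicals for half an hour at room temperature, then HTRF cAMP detection reagents for one hour prior to fluorescence measurement. Each chemical ran as a 15-concentration series, triplicated.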

[2] = qHTS assay to identify small molecule agonists of the hypoxia (HIF-1) signaling pathway - cell viability counter screen (AID 1224844; calls by dose curve; note: nearly all actives have a fitted effect of over 50% in size)
In short: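 Same wells as the HIF-1 reporter screen; ME-180 cells carrying HRE-bla, 17 hr treatment at 37C; CellTiter-Glo luminescence read after 30 min at room temperature.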

[3] = qHTS assay to identify small molecule agonists of H2AX (AID 1224845; active = well fitted activation curve with a large enough effect in the signal ratio in the repeat runs, not every such curve was filed as active; the % refers to the signal ratio)
In short: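 Wild-type CHO-K1 cells, plated overnight, exposed 3hr at 37C to 15 concentrations (0.76% DMSO final). Lysed, then HTRF anti-pH2AX (S139) cryptate and anti-H2AX-d2 antibodies, 24 hr room temperature; 665/620 nm emission read.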

[4] = qHTS assay to identify small molecule agonists of the hypoxia (HIF-1) signaling pathway (AID 1224846; active = well fitted activation curve with a large enough effect in the signal ratio in the repeat runs, not every such curve was filed as active; the % refers to the signal ratio)
In short: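 In ME-180 cells bearing an HRE-bla construct, 17 h treatment with DMSO-dissolved compounds at 37C was followed by CCF4-AM loading to quantify reporter induction.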

[5] = qHTS assay to identify small molecule agonists of H2AX - cell viability counter screen (AID 1224847; calls by dose curve; note: top concentration of the series differs between compounds; nearly all actives have a fitted effect of over 30% in size)
In short: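 CHO-K1 cells plated overnight at 37C, then exposed 3 h at 37C to compounds at 15 concentrations (0.76% DMSO final). Viability by CellTiter-Glo luminescence after 30 min at room temperature.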

[6] = qHTS RealTime-Glo MT Cell Viability Assay in HepG2 cells - 24 hour (AID 1224867); note: nearly all actives have a fitted effect of over 50% in size
In short: (§1)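 Cell number in HepG2 cultures estimated from NanoLuc luminescence generated by metabolic reduction of a prosubstrate by living cells. The homogeneous, nonlytic format allowed repeated reads at 0, 8, 16, 24, 32 and 40 h of compound exposure.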

[7] = qHTS RealTime-Glo MT Cell Viability Assay in HEK293 cells - 32 hour (AID 1224868); note: top concentration of the series differs between compounds; nearly all actives have a fitted effect of over 50% in size
In short: (§2)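 Homogeneous bioluminescent viability format in HEK293 cells (600 cells/well). Following 5 h at 37 C/5% CO2, 23 nL compound was pintooled; the signal was measured repeatedly during 40 h incubation.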

[8] = A CellTox Green Cytotoxicity Assay to monitor cytotoxicity in HEK293 cells - 0 hour (AID 1224869); note: nearly all actives have a fitted effect of over 50% in size
In short: (§3)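 Homogeneous no-lysis format: HEK293 cell suspension mixed with CellTox Green reagent, seeded, incubated 5 h at 37 C/5% CO2, then dosed by pintool with compound in DMSO.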

[9] = qHTS RealTime-Glo MT Cell Viability Assay in HepG2 cells - 40 hour (AID 1224870); note: nearly all actives have a fitted effect of over 50% in size
In short: (§4)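 HepG2 cells (600/well) mixed with RealTime-Glo MT reagent, settled 5 h at 37 C/5% CO2 before compound addition. Nonlytic NanoLuc luminescence from viable-cell prosubstrate reduction read repeatedly during 40 h treatment at 37 C.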

[10] = A CellTox Green Cytotoxicity Assay to monitor cytotoxicity in HEK293 cells - 40 hour (AID 1224871); note: nearly all actives have a fitted effect of over 45% in size
In short: as §3

[11] = qHTS RealTime-Glo MT Cell Viability Assay in HEK293 cells - 16 hour (AID 1224872)
In short: as §2

[12] = qHTS RealTime-Glo MT Cell Viability Assay in HepG2 cells - 8 hour (AID 1224873); note: nearly all actives have a fitted effect of over 55% in size
In short: as §4

[13] = qHTS RealTime-Glo MT Cell Viability Assay in HEK293 cells - 40 hour (AID 1224874); conditions: RealTime-Glo luminescence; max response: hits give low values; note: nearly all actives have a fitted effect of over 50% in size
In short: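 Measured as luminescence from the same continuously cultured HEK293 wells at successive time points (0, 8, 16, 24, 32, 40 h) after compound addition. Reagent present from seeding; dosing at 5 h; incubation 37 C.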

[14] = A CellTox Green Cytotoxicity Assay to monitor cytotoxicity in HEK293 cells - 24 hour (AID 1224875); note: series mostly up to about 77 µM; nearly all actives have a fitted effect of over 45% in size
In short: as §3

[15] = A CellTox Green Cytotoxicity Assay to monitor cytotoxicity in HepG2 cells - 16 hour (AID 1224876); note: nearly all actives have a fitted effect of over 45% in size
In short: (§5)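 Fluorescent DNA-binding dye, 600 HepG2 cells/well, 5 h preincubation then compound in DMSO; same plates read at 0–40 h, 37 C.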

[16] = qHTS RealTime-Glo MT Cell Viability Assay in HepG2 cells - 32 hour (AID 1224877); note: nearly all actives have a fitted effect of over 55% in size
In short: as §1

[17] = A CellTox Green Cytotoxicity Assay to monitor cytotoxicity in HepG2 cells - 24 hour (AID 1224878); note: nearly all actives have a fitted effect of over 45% in size
In short: as §5

[18] = A CellTox Green Cytotoxicity Assay to monitor cytotoxicity in HepG2 cells - 40 hour (AID 1224879); note: nearly all actives have a fitted effect of over 40% in size
In short: as §5
% is set by controls: 0 for no effect and ±100 for the full control effect.

Cc1cc(OI)c(C(C)C)cc1-c1cc(C(C)C)c(OI)cc1C
inactive: Potency [1] | Potency [2] | Potency [3] | outcome [4] | Potency [5] | Potency [6] | Potency [7] | Potency [8] | Potency [9] | Potency [10] | Potency [11] | Potency [12] | max response [13] -0.141% | Potency [14] | Potency [15] | Potency [16] | Potency [17]

CCOCCn1c(C2CCN(CCc3ccc(C(C)(C)C(=O)O)cc3)CC2)nc2ccccc21
inactive: Potency [1] | Potency [2] | Potency [3] | outcome [4] | Potency [5] | Potency [6] | Potency [7] | Potency [9] | Potency [10] | Potency [11] | max response [13] 0.952% | Potency [14] | Potency [16]

CCC(C)(O)CCC=C(C)C (stereo not drawn)
inactive: Potency [1] | Potency [2] | Potency [3] | outcome [4] | Potency [5] | Potency [6] | Potency [7] | Potency [9] | Potency [10] | Potency [11] | Potency [12] | max response [13] -9.96% | Potency [14] | Potency [15] | Potency [16] | Potency [17] | Potency [18]

O=C(O)c1cccc(O)c1
inactive: Potency [1] | Potency [2] | Potency [3] | outcome [4] | Potency [5] | Potency [6] | Potency [7] | Potency [8] | Potency [9] | Potency [10] | Potency [11] | Potency [12] | max response [13] 8.08% | Potency [15] | Potency [16] | Potency [17] | Potency [18]

CC1CN(c2cc3c(cc2F)c(=O)c(C(=O)O)cn3-c2ccc(F)cc2F)CCN1 (stereo not drawn)
inactive: activation [1] -2.32% [at 8.39 µM] | activity change, negative = cytotoxicity [2] 5.19% [at 6.97 µM] | activation (H2AX phosphorylation) [3] -0.572% [at 14 µM] | activation [4] 0.362% [at 7.01 µM] | activity change, negative = cytotoxicity [5] 1.23% [at 14 µM] | activity change, negative = cytotoxicity [6] 4.21% [at 6.97 µM] | activity change, negative = cytotoxic [7] 5.72% [at 6.97 µM] | cytotoxicity [8] -3.88% [at 6.97 µM] | activity change, negative = cytotoxic [9] 3.59% [at 6.97 µM] | cytotoxicity increase [10] -7.27% [at 6.97 µM] | activity change, negative = cytotoxicity [11] 6.7% [at 6.97 µM] | viability change, negative = cytotoxic [12] 1.58% [at 6.97 µM] | max response [13] 2.82% | activity change [14] -1.61% [at 6.97 µM, hits give high values] | cytotoxicity increase [15] 0.798% [at 6.97 µM] | activity change, negative = cytotoxic [16] 0.449% [at 6.97 µM] | cytotoxicity [17] -0.333% [at 6.97 µM] | cytotoxicity increase [18] 1.74% [at 6.97 µM]

Cc1cnc(C)c(C)n1
inactive: Potency [1] | Potency [2] | Potency [3] | outcome [4] | Potency [5] | Potency [6] | Potency [7] | Potency [8] | Potency [9] | Potency [10] | Potency [11] | Potency [12] | max response [13] -11.2% | Potency [15] | Potency [16] | Potency [17] | Potency [18]

ON(Cc1ccccc1)Cc1ccccc1
inactive: Potency [1] | Potency [2] | Potency [3] | outcome [4] | Potency [5] | Potency [6] | Potency [8] | Potency [9] | Potency [10] | Potency [11] | Potency [12] | max response [13] 4.01% | Potency [14] | Potency [15] | Potency [16] | Potency [17] | Potency [18]

Cc1ccnc2ccccc12
inactive: Potency [1] | Potency [2] | Potency [3] | outcome [4] | Potency [5] | Potency [6] | Potency [7] | Potency [8] | Potency [9] | Potency [10] | Potency [11] | Potency [12] | max response [13] 6.48% | Potency [14] | Potency [15] | Potency [16] | Potency [17] | Potency [18]

CCCCOC(=O)CCS
inactive: Potency [1] | Potency [2] | Potency [3] | outcome [4] | Potency [5] | Potency [6] | Potency [7] | Potency [8] | Potency [9] | Potency [10] | Potency [11] | Potency [12] | max response [13] 5.96% | Potency [14] | Potency [15] | Potency [16] | Potency [17] | Potency [18]

CCCCCCCCCCOS(=O)(=O)O
inactive: Potency [1] | Potency [2] | Potency [3] | outcome [4] | Potency [5] | Potency [6] | Potency [7] | Potency [9] | Potency [10] | Potency [11] | Potency [12] | max response [13] -3.11% | Potency [14] | Potency [15] | Potency [16] | Potency [17]

CCCCC(CC)COC(=O)COc1ccc(Cl)cc1C (stereo not drawn)
inactive: Potency [1] | Potency [2] | Potency [3] | outcome [4] | Potency [5] | Potency [6] | Potency [7] | Potency [8] | Potency [9] | Potency [10] | Potency [11] | Potency [12] | max response [13] 14.7% | Potency [14] | Potency [15] | Potency [16] | Potency [17] | Potency [18]

CCCCCCCCCOC(C)=O
inactive: Potency [1] | Potency [2] | Potency [3] | outcome [4] | Potency [5] | Potency [6] | Potency [7] | Potency [8] | Potency [9] | Potency [10] | Potency [11] | Potency [12] | max response [13] -10.8% | Potency [14] | Potency [15] | Potency [16] | Potency [17] | Potency [18]

CCOC(=O)/C=C/C(=O)O
inactive: Potency [1] | Potency [2] | Potency [3] | outcome [4] | Potency [5] | Potency [6] | Potency [7] | Potency [8] | Potency [9] | Potency [10] | Potency [11] | Potency [12] | max response [13] 16.2% | Potency [14] | Potency [15] | Potency [16] | Potency [17] | Potency [18]

CO[Si](C)(OC)OC
inactive: Potency [1] | Potency [2] | Potency [3] | outcome [4] | Potency [5] | Potency [6] | Potency [7] | Potency [8] | Potency [9] | Potency [10] | Potency [11] | max response [13] 2.67% | Potency [14] | Potency [15] | Potency [16] | Potency [17]
